Screen size: about 310,000 compounds; about 1,000 (0.32%) were called active. No rule for the calls is given here. A selection follows. Results with a measured potency or affinity are listed apart.

The term inhibition denotes the drop in the measured response relative to a control, in per cent.

The experiment in a line: PhoP regulon inhibitors, Salmonella typhi PhoP promoter GFP reporter, confirmatory (AID 1850).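 Also: 0% = induced wells with vehicle and 100% = uninduced wells.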 As to conditions: fluorescence, 4 h, at 50 µM, active compounds read high.
`CC1CN(c2oc(-c3ccco3)nc2C#N)CC(C)O1` (configuration not stated): the inhibition was 6.8% (inactive).

For the compound `C/C(=N\N=C(N)N)c1cccc(Cl)c1`, the inhibition is 9.67% (inactive).

For `C/C(=N\N=C(N)N)c1ccc(Cl)cc1`, the inhibition was -0.0633% (inactive).

Consider `O=C(CNS(=O)(=O)c1ccccc1)N1CCc2ccccc2C1`, for which the inhibition is -1% (inactive).

As for `Cn1c(=O)c2c(nc(NCC3CCCO3)n2Cc2cccc(Br)c2)n(C)c1=O` (configuration not stated), the inhibition was 2.34% (inactive).

Take `CN(C)S(=O)(=O)N1CCN(c2ccc([N+](=O)[O-])c(NC3CC3)c2)CC1`: the inhibition was -5.83% (inactive).

Regarding `CN(C)C(=O)C[n+]1ccc(/C=N/O)cc1`, the inhibition was -5.57% (inactive).

Regarding `CCN(CC)C(=O)C[n+]1ccc(C(N)=O)cc1`, the inhibition is -3.67% (inactive).

For the compound `CC(C)(C)C(=O)C[n+]1ccc(C(N)=O)cc1`, the inhibition is -7.77% (inactive).

On to `NC(=O)C[n+]1ccc(/C=N/O)cc1`, for which the inhibition is -7.01% (inactive).

For `CCCCCCCC[n+]1cccc(C(=O)N(CC)CC)c1`, the inhibition is -7.45% (inactive).

As to `CCCCCCCCCC[n+]1cccc(C(=O)N(CC)CC)c1`, the inhibition was 8.08% (inactive).

On to `O=C(c1ccc(F)cc1)N1CCN(C2CC3CCC2C3)CC1` (configuration not stated), for which the inhibition is -3.63% (inactive).

Consider `O=C(Nc1ccc2ccccc2n1)c1ccccc1Br`, for which the inhibition is -4.26% (inactive).

For `CCC(C)NC(=O)CCC(=O)NNc1nc2ccccc2c2nc(C)nn12` (configuration not stated), the inhibition is 10.9% (inactive).

With `CCn1cc(NC(=O)CCl)c(C)n1`, the inhibition was -1.91% (inactive).

With `CC(C)(C)OC(=O)N1CCC(c2c(C(=O)NCC3CCN(C4CCCC4)C3)cnn2-c2ccccc2)CC1` (configuration not stated), the inhibition was 4.93% (inactive).

Turning to `Oc1ccc(/C=N/Nc2nccnc2Cl)cc1`, the inhibition was -3.22% (inactive).

Regarding `Oc1ccccc1/C=N/Nc1nccnc1Cl`, the inhibition is -1.82% (inactive).

Consider `O=C(COc1ccc(Br)cc1)N(Cc1ccccc1)c1ccccn1`, for which the inhibition is 12.3% (inactive).

Consider `COc1ccc(NC(=O)CSCC(=O)N(C)CC(=O)Nc2ccc(Cl)c(C(F)(F)F)c2)cc1`, for which the inhibition was 5.95% (inactive).

As for `O=C(CCN1C(=O)c2ccccc2S1(=O)=O)N1CCN(c2cccc(Cl)c2)CC1`, the inhibition was 0.17% (inactive).

Regarding `COc1cc([N+](=O)[O-])cc(/C=N/NC(=O)c2cc(C)nc3ccccc23)c1O`, the inhibition is 21.1% (inactive).

As for `COc1cc([N+](=O)[O-])cc(/C=N/NC(=O)c2cncc(Br)c2)c1O`, the inhibition was 12.7% (inactive).

For the compound `O=C(N/N=C/c1cccc([N+](=O)[O-])c1O)C(O)(c1ccccc1)c1ccccc1`, the inhibition was 2.48% (inactive).

Regarding `COc1cc(/C=N/NC(=O)c2ccc(C)nc2)cc([N+](=O)[O-])c1O`, the inhibition is 2.56% (inactive).

Regarding `COc1cc([N+](=O)[O-])cc(/C=N/NC(=O)c2ccc(C)nc2)c1O`, the inhibition was 18.7% (inactive).

Regarding `COc1cc(/C=N/NC(=O)c2cccnc2)ccc1OC(=O)c1ccc([N+](=O)[O-])cc1`, the inhibition was 5.86% (inactive).

Turning to `O=C(N/N=C/c1cc([N+](=O)[O-])ccc1O)Nc1ccccc1`, the inhibition is 17.7% (inactive).

For the compound `O=C(N/N=C/c1ccc(O)c([N+](=O)[O-])c1)C(O)(c1ccccc1)c1ccccc1`, the inhibition was 4.8% (inactive).

As to `CCc1ccc(NC(=S)N(CCCN2CCN(C)CC2)Cc2cccs2)cc1`, the inhibition is 0.49% (inactive).

For `Cc1nnc(SCC(=O)c2c(N)n(Cc3ccccc3)c(=O)n(C)c2=O)n1C`, the inhibition is -13.4% (inactive).

On to `CC(=O)N(c1ccccc1C)S(=O)(=O)c1ccc(Cl)cc1`, for which the inhibition is -12.6% (inactive).

`O=C(Nc1ccccc1)c1ccc(=O)n(Cc2ccc(F)c(F)c2)c1`: the inhibition was -6.26% (inactive).

For the compound `CCOC(=O)N1CCc2c(sc3c2c(=O)n(Cc2ccccc2)c(=O)n3Cc2ccc(C)cc2)C1`, the inhibition was -2.36% (inactive).

Turning to `CSc1ccccc1C(=O)C1CCCN(C(=O)c2csnn2)C1` (configuration not stated), the inhibition is -11.4% (inactive).

With `COc1ccc(C(=O)NC2CC2)cc1OC1CCN(Cc2ccc(F)cc2Cl)CC1`, the inhibition was -3.14% (inactive).

As to `CC(O)(C#CCN1CCCC1)c1ccccc1` (configuration not stated), the inhibition is -6.56% (inactive).

Regarding `CCOC(=O)Cc1csc(NC(=O)c2sc3nc4ccc(C)cc4cc3c2N)n1`, the inhibition is -5.8% (inactive).

For `Cc1ccc(CNc2ncc(-c3ccc4c(c3)OCO4)n2C)cc1`, the inhibition was -2.15% (inactive).

In the case of `Cn1c(-c2ccc3c(c2)OCO3)cnc1NCc1cccc(Cl)c1`, the inhibition was 2.65% (inactive).

`Cc1ccccc1Nc1nnc(SCC(=O)N(C)C2CCS(=O)(=O)C2)s1` (configuration not stated): the inhibition is -26.7% (inactive).

Consider `Cc1cccc(NC(=O)C2CCCN(S(=O)(=O)c3cccc4nsnc34)C2)c1` (configuration not stated), for which the inhibition was 11% (inactive).

Turning to `COc1ccc(NC(=O)C2CCCN(C(=O)Nc3ccc(OC)cc3)C2)cc1` (configuration not stated), the inhibition is 13.2% (inactive).

As for `O=C(NNc1ccccn1)C(=O)NNS(=O)(=O)c1ccc(F)cc1`, the inhibition is -7.54% (inactive).

With `Cc1ccc(S(=O)(=O)NNC(=O)C(=O)NNc2ccccn2)cc1`, the inhibition is 1.07% (inactive).

On to `CCOc1ccc2c(c1)OC(c1ccc(C)cc1)(C(F)(F)F)NC2=O` (configuration not stated), for which the inhibition is 2.02% (inactive).

Consider `COC(=O)c1c(NC(=O)CSc2nnc(Cn3nnc4ccccc43)n2C)sc(C)c1C`, for which the inhibition is 8.24% (inactive).

With `Cc1sc2nc(CSc3nc4ccccc4s3)[nH]c(=O)c2c1C`, the inhibition was -8.83% (inactive).

For the compound `COc1ccc(NS(=O)(=O)c2cc(OC)ccc2OC)cc1`, the inhibition was -1.85% (inactive).

`CC(=O)NC1Sc2ccccc2N=C1c1ccccc1` (configuration not stated): the inhibition was -15.8% (inactive).

Regarding `Fc1ccccc1C1CC(c2ccco2)=Nc2ccccc2S1` (configuration not stated), the inhibition was 9.62% (inactive).

As for `Cc1ccc(Cl)cc1N(CC(=O)N1CCCCCC1)S(C)(=O)=O`, the inhibition is -3.02% (inactive).

Take `CCCOCc1ccc(O)c2ncccc12`: the inhibition was 16.8% (inactive).

Regarding `Oc1ccc(CN2CCCCC2)c2cccnc12`, the inhibition was -7.91% (inactive).

For the compound `Oc1ccc2ccccc2c1CN1CCN(c2ccccc2)CC1`, the inhibition is 2.7% (inactive).

As for `CC(C)COCc1ccc(O)c2ncccc12`, the inhibition was 1.72% (inactive).

Turning to `O=S(=O)(c1ccc(Cl)cc1)N1CCN(Cc2ccc(O)c3ncccc23)CC1`, the inhibition is -17.9% (inactive).

For the compound `CCOc1cccc(CN2CCN(c3cccc(C(F)(F)F)c3)CC2)c1O`, the inhibition was -5.55% (inactive).

Turning to `c1ccc(N2CCN(Cc3ccnc4ccccc34)CC2)cc1`, the inhibition was -4.89% (inactive).

As to `O=[N+]([O-])c1cc(CN2CCN(c3ccccc3)CC2)c(O)c2ncccc12`, the inhibition is 4.63% (inactive).

As for `O=C(N/C(=C/c1ccco1)C(=O)N1CCOCC1)c1ccccc1Br`, the inhibition is 7.88% (inactive).
